Where “and” joins values, the source holds several entries; their conditions need not be identical. Identical values can stand only once. The whole screen tested about 16,000 compounds, of which about 5,100 (32%) were called active. Not shown: some 25% with an inconclusive outcome. The call rests on the fitted dose curve; in most records, active means well fitted curve in the direction sought with a large enough effect; inconclusive means small, poorly fitted or top-dose-only effect, or effect the other way; inactive means no such curve, though single readings can be large or run the other way. This is one part of the list.
On the % scale 0 is the no-effect control and ±100 the full control effect.

The target in this assay is Cytochrome P450 3A4 (Homo sapiens) (UniProt P08684). In words: Cytochrome panel assay with activity outcomes. As to conditions: recombinant CYP, pro-luciferin dealkylation, luminescence, p450-cyp3a4; series mostly up to 57.1 µM.
Sequence of Cytochrome P450 3A4 (Homo sapiens) (P08684 whole entry, looked up): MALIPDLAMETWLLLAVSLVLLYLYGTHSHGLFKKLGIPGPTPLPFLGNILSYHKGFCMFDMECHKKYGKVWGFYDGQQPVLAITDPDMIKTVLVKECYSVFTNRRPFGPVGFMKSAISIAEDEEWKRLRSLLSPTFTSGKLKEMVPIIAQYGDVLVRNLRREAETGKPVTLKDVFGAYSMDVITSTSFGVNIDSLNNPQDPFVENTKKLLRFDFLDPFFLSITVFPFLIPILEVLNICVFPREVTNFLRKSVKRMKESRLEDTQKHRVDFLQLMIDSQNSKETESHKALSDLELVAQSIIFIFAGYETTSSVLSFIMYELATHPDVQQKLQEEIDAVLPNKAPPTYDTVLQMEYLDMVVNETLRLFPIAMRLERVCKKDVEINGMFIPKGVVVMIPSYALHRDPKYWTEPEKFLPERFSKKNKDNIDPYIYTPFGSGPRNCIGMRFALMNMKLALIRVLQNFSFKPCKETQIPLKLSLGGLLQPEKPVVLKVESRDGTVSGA
Take `CN(C(=S)Nc1ccccc1F)C1(c2ccccc2Cl)CCCCC1=O` (stereo not given): the activity, negative = inhibition was -21.2% [at 2.29 µM] (inactive).
As a reminder, the AC50 is the concentration giving half of the maximal activity seen. As for `C[C@@H](C[N+](C)(C)C)OC(N)=O`, the AC50 result was “inactive”.
Still for that read-out and setting: under `Cc1ccc(-c2n[nH]c(=S)n2/N=C/c2cccn2C)cc1` stands 12.6 µM (active); under `COc1cccc(CNCCNC(=O)c2nonc2N)c1`, “inactive”; under `CNc1nc(NCCOC23CC4CC(CC(C4)C2)C3)nc(OCC(F)(F)F)n1`, 25.1 µM (active).
For `Cc1cccc(NCCNc2cccc(C)c2)c1`, the AC50 is 25.1 µM (active).
Regarding `Cc1ccc2c(c1)nnn2C1CCN(CC(=O)N2c3ccccc3CC2C)CC1` (stereo not given), the AC50 was 10 µM (active).
The same measure, in the same setting: under `COc1ccc(/C=C(/C(=O)Nc2ccccc2C(=O)NC(C)C)c2ccccc2)cc1` stands 11.2 µM (active); under `Cc1ccc(C(=O)Nc2ccc(Cc3ccncc3)cc2)cc1[N+](=O)[O-]`, 0.355 µM (active).
The same measure, in the same setting: under `CC(=O)c1c(C)nc(-c2ccccc2)n1O` stands “inactive”.
For `Cc1ccc(S(=O)(=O)N/N=C/c2ccc(OC3CSC3)cc2)cc1`, the activity, negative = inhibition was -21.9% [at 2.29 µM] (inactive).
On to `CO/N=C\[C@@H](OC)[C@H](C)/C=C\CC(=O)OC`, for which the activity, negative = inhibition was -11.6% [at 11.4 µM] (inactive).
For `CCOC(=O)CSCC(NC(=O)OC(C)(C)C)C(=O)OCC` (stereo not given), the AC50 entry is “inactive”.
For `COc1ccc(NC(=S)N2CCN(C/C=C/c3ccccc3)CC2)cc1OC`, the AC50 is 17.8 µM (active).
In the case of `CCCCN1C(=O)C(NC(=O)CC(C)C)(C(F)(F)F)C2=C1CC(C)(C)CC2=O` (stereo not given), the activity, negative = inhibition is -16% [at 2.29 µM] (inactive).
For `CC(C)CNCC(=O)N1c2ccccc2Sc2ccccc21`, the AC50 was 11.2 µM (active).
Consider `Cc1[nH]c(N)nc(=S)c1CCC(=O)O`, for which the activity, negative = inhibition is -2.07% [at 11.4 µM] (inactive).
Still for that read-out and setting: under `O=C(O)[C@@H]1[C@@H](C(=O)O)[C@]23C[C@@]2(C(=O)O)[C@]2(C(=O)O)CCC3=C3CCCC312` stands 7.71% [at 11.4 µM] (inactive).
With `COc1ccccc1CN1CCC2(CCNCC2)CC1`, the AC50 entry is “inactive”.
Consider `COC(=O)[C@@H]1CC[C@H](C)[C@@H](c2ccc(C)cc2)N1C(=O)c1ccc(/C=N\O[C@@H](C)c2cn([C@H](CO)Cc3ccccc3)nn2)cc1`, for which the AC50 is 1.26 µM (active) and 3.16 µM (active).
Same read-out and setting: under `CCOc1cc(NC(=S)NCC2CCCO2)c(OCC)cc1NC(=O)c1ccccc1C` (stereo not given) stands 12.6 µM (active).
With `Cc1cc(C)c(C#N)c(Oc2ccccc2)n1`, the activity, negative = inhibition was -18.2% [at 11.4 µM] (inactive).
In the case of `O=C(O)c1nc(-c2ccccc2)[nH]c1C(=O)O`, the activity, negative = inhibition was -3.83% [at 11.4 µM] (inactive).
With `COc1ccc(OC)c2c(=S)c3ccccc3[nH]c12`, the AC50 was 7.94 µM (active).
Regarding `COC(=O)N1CCC[C@@]2(CCN(c3ccccn3)C2)C1`, the AC50 entry is “inactive”.
On to `COC(=O)c1nn(-c2ccccc2)c(=O)cc1Oc1ccccc1`, for which the activity, negative = inhibition is -20.9% [at 11.4 µM] (inactive).
On the same count and under the same terms, under `CC(C)(CO[C@H]1C[C@H]2CC[C@@]1(C)C2(C)C)[N+](=O)[O-]` stands -5.92% [at 11.4 µM] (inactive).
On to `COc1ncnc(NS(=O)(=O)c2ccc(N)cc2)c1OC`, for which the activity, negative = inhibition is -8.96% [at 25.6 µM] (inactive).
On the same count and under the same terms, under `C/C(=N\NC(N)=S)c1ccc[nH]1` stands -6.66% [at 11.4 µM] (inactive).
On the same count and under the same terms, under `CO[C@@H]1COC(=O)CC=C[C@@H](C)[C@@H]2C=C[C@H](O)[C@@H](COC(=O)[C@H](C)NC(=O)CC=C[C@H]1C)O2` stands -23.2% [at 11.4 µM] (inactive).
On to `CC(=O)OC[C@@H]1O[C@H](C/C=N\OC[C@@H](O)[C@H]2O[C@H]3OC(C)(C)O[C@H]3[C@@H]2O)C=C[C@@H]1OC(C)=O`, for which the activity, negative = inhibition is -11.1% [at 11.4 µM] (inactive).
Regarding `COc1ccc(NC(=O)CSc2nc(-c3ccc(C)cc3)cc(C(F)(F)F)c2C#N)cc1`, the activity, negative = inhibition is 0.258% [at 2.29 µM] (inactive).
As for `Nc1nc(SCC(=O)O)[nH]c(=O)c1N`, the activity, negative = inhibition is -4.46% [at 11.4 µM] (inactive).
In the case of `CC1(C)O[C@@H]2O[C@H]([C@H](O)CO/N=C3/[C@H]4O[C@@H]4[C@@H](O)[C@H]4[C@H]3CCn3c(=O)n(-c5ccccc5)c(=O)n34)[C@@H](O)[C@@H]2O1`, the activity, negative = inhibition was -8.83% [at 11.4 µM] (inactive).
As to `Cc1ccccc1CSc1nsc(N)n1`, the AC50 was 25.1 µM (active).
Take `O=C(O)[C@H](Cc1ccc(O)c([N+](=O)[O-])c1)N1C(=O)c2ccccc2C1=O`: the activity, negative = inhibition is 6.92% [at 11.4 µM] (inactive).
For the compound `CC(C)n1nnnc1SCC(=O)NCc1ccc2c(c1)OCO2`, the AC50 was 0.891 µM (active).
Same read-out and setting: under `COc1ccc(Cc2c(N)nc(N)nc2N)cc1` stands “inactive”; under `Cc1sc2c(c1C)c(=O)n(-c1ccccc1)c1nnc(C)n21`, “inactive”.
Turning to `O=[N+]([O-])c1ccc(Cl)c(/C=N/N2CCN(Cc3ccccc3Cl)CC2)c1`, the AC50 entry is “inactive”.
Same read-out and setting: under `CCOC(=O)C1=C(C)NC(=S)NC1c1cccc(O)c1` (stereo not given) stands 1 µM (active).
Consider `CN(C)c1ccc(/C=C2/C(=O)Nc3ccccc32)cc1`, for which the concentration at half-maximal activity (AC50) was 10 µM (active).
Consider `O=C(O)COc1ccc(-c2nccc(-c3cccs3)n2)cc1`, for which the AC50 entry was “inactive”.
For the compound `COc1cccc(-n2ccnc2SCC(=O)Nc2nccs2)c1`, the AC50 is 3.55 µM (active).
Consider `O=[N+]([O-])c1ccc(Nc2nc(N/N=C\c3ccc4c(c3)OCO4)nc(N3CCCCC3)n2)cc1`, for which the AC50 was 1.26 µM (active).
On the same count and under the same terms, under `COc1ccc(OC)c(C2C3=C(COC3=O)Nc3cc4c(cc32)OCO4)c1` (stereo not given) stands 7.08 µM (active); under `N#Cc1cccc(-c2nc(NCc3cccnc3)c3ccccc3n2)c1`, 5.01 µM (active); under `CSc1nc(C2CC2)cc(-c2cccs2)c1C#N`, “inactive”.
On to `COc1cc(Br)c(C(C)NC(=O)c2cccc(Br)c2)cc1OC` (stereo not given), for which the AC50 was 0.282 µM (active).
On the same count and under the same terms, under `Cn1cc(/C=C2/SC(=O)N(CC(=O)Nc3ccc4c(c3)OCO4)C2=O)c2ccccc21` stands 0.2 µM (active); under `Cn1nc(-c2ccccc2)c(C(=O)Nc2ccc(Cl)cc2)c1Cl`, “inactive”; under `COC(=O)[C@H](C)[C@@H]1C[C@@]1(C)[C@@H](NC(=O)OCc1ccccc1)c1ccccc1`, 10 µM (active).
On to `O=C(NC1CCCCC1)C1CC=CCC1C(=O)OCC(Cl)=C(Cl)Cl` (stereo not given), for which the AC50 is 7.94 µM (active).
As to `COc1ccc(-n2c(=O)c(-c3ccc(Cl)cc3)nc3cncnc32)cc1`, the AC50 was 15.8 µM (active).
With `CCc1cc2c(nc1CC)CCN(CC/C(C)=N/O[C@@H](C)c1cn([C@H](CO)Cc3ccccc3)nn1)C2`, the AC50 is 3.16 µM (active) and 3.98 µM (active).
Take `O=C(CCNS(=O)(=O)c1ccc2c(c1)CCC(=O)N2)NCc1ccc2c(c1)OCO2`: the AC50 is 1.41 µM (active).
Consider `Nc1ncnc2c1ncn2C[C@@H](O)C(=O)O`, for which the activity, negative = inhibition is 1.58% [at 11.4 µM] (inactive).
For the compound `CSCC[C@@H]1NC(=O)C/C=C\[C@@H](C)COC(=O)[C@@H](C)COC1=O`, the activity, negative = inhibition is -21.5% [at 11.4 µM] (inactive).
As for `O=C(O)CCCCCNC(=O)c1ccccc1Br`, the AC50 result was “inactive”.
On to `O=[N+]([O-])c1cccc(-c2nc(-c3cccs3)c(-c3cccs3)[nH]2)c1`, for which the AC50 is 12.6 µM (active).
In the case of `C[C@@H]1/C=C\CC(=O)OC[C@H](C)C(=O)N2CCC[C@@H]2C(=O)OC1`, the activity, negative = inhibition is -18.8% [at 11.4 µM] (inactive).
Still for that read-out and setting: under `C[C@H]1[C@H](C)OC(=O)C[C@H](O)C[C@H](O)C[C@H](O)CC[C@H](O)[C@H](O)CC(=O)C[C@H](O)[C@H](C(=O)O)[C@H](O)C[C@H](O[C@@H]2O[C@@H](C)[C@H](O)[C@@H](N)[C@@H]2O)C=CC=CC=CC=CCCC=CC=C[C@@](C)(O)[C@H]1O` stands 7.28% [at 11.4 µM] (inactive).
Turning to `O=C(Nc1cccn(Cc2ccc(F)cc2)c1=O)NC1CCCCC1`, the AC50 is 15.8 µM (active).
Take `NNC(=O)[C@@H](O)[C@H](O)[C@H](O)CO`: the activity, negative = inhibition was 0.183% [at 11.4 µM] (inactive).
`CCN(CC)C(=O)C1CC(=O)N(c2ccc(OC)cc2)C1c1ccc(OC)cc1` (stereo not given): the activity, negative = inhibition is -28.4% [at 2.29 µM] (inactive).
Still for that read-out and setting: under `CCOC(=O)CCCN` stands -12.7% [at 11.4 µM] (inactive).
In the case of `O=C(CSC1CC(=O)N(CC(c2ccccc2)c2ccccc2)C1=O)Nc1ccc(Cl)cc1` (stereo not given), the AC50 is 8.91 µM (active).
For the compound `COc1cc(Cl)c(CC(=O)c2c[nH]c3ccccc23)cc1OC`, the AC50 was 2.51 µM (active).
On the same count and under the same terms, under `COc1ccc(Cc2nnc(NC(=O)CSc3ccc(C)cc3)s2)cc1OC` stands 8.91 µM (active); under `CC(=O)N1CCC2(CC1)CCN(c1ccc(-c3ccccc3)cc1)CC2`, “inactive”; under `COCCCNC(=O)/C=C/c1cccc(Cl)c1`, “inactive”.
For `O=C(O)C(Cc1ccccc1)Cc1ccccc1`, the activity, negative = inhibition was 5.23% [at 11.4 µM] (inactive).
Regarding `COc1ccc(-c2coc3cc(OC)cc(O)c3c2=O)cc1`, the AC50 entry is “inactive”.
As to `CCCC/C=C/C(NC(=O)c1cccs1)c1ccccc1` (stereo not given), the AC50 was 12.6 µM (active).
On the same count and under the same terms, under `COCCNc1ncnc2ccc(-c3ccccc3C(F)(F)F)cc12` stands 15.8 µM (active).
On the same count and under the same terms, under `COc1ccc(Oc2ncc3nc(-c4cccc(C#N)c4)c(=O)n(Cc4cccc(OC)c4)c3n2)cc1` stands 2 µM (active).
On to `COc1c(/C=N/Nc2ccc([N+](=O)[O-])cc2[N+](=O)[O-])c(C)nn1-c1ccccc1`, for which the AC50 entry was “inactive”.
On the same count and under the same terms, under `Cc1[nH]n(-c2ccccc2)c(=O)c1CCOC(=O)c1cccc(C(F)(F)F)c1` stands 3.16 µM (active).
Same read-out and setting: under `Cc1cccc(CNc2ccnc(-c3ccccc3Cl)n2)c1` stands 3.98 µM (active).
Regarding `Cc1ccc(CNC(=O)C2CC(c3ccccc3[N+](=O)[O-])=NO2)cc1` (stereo not given), the activity, negative = inhibition is -29.5% [at 2.29 µM] (inactive).

The values above are taken from PubChem BioAssay AID1851 (National Center for Advancing Translational Sciences (NCATS), 2009).
